Results published in PubChem BioAssay (Tox21).
Results filed as inconclusive are left out. Active and inactive are the calls of the source. Unless noted, the call rests on the fitted dose curve; in most records, active means well fitted curve in the direction sought with a large enough effect in the repeat runs; inconclusive means weak or mixed curves; inactive means no such curve, though single readings can be large; an effect the other way counts as inactive or inconclusive.

Legend:
[1] = qHTS assay to identify small molecule antagonists of the estrogen related receptor (ERR) signaling pathway from Tox21 library - cell viability counter screen (AID 1224834); further: nearly all actives have a fitted effect of over 30% in size
Summary of the method: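 ERR reporter cells were plated 6 h before compound addition, then exposed to test compounds in DMSO for 17.5 h at 37 C. Viability was read as CellTiter-Fluor fluorescence after a 30-minute incubation at 37 C.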

[2] = target: Luciferin 4-monooxygenase (Photinus pyralis) (UniProt P08659); assay: qHTS assay to identify small molecule inhibitors of firefly luciferase (AID 1224835); further: series mostly up to about 120 µM; nearly all actives have a fitted effect of over 25% in size
Sequence of Luciferin 4-monooxygenase (Photinus pyralis) (P08659 whole entry, looked up): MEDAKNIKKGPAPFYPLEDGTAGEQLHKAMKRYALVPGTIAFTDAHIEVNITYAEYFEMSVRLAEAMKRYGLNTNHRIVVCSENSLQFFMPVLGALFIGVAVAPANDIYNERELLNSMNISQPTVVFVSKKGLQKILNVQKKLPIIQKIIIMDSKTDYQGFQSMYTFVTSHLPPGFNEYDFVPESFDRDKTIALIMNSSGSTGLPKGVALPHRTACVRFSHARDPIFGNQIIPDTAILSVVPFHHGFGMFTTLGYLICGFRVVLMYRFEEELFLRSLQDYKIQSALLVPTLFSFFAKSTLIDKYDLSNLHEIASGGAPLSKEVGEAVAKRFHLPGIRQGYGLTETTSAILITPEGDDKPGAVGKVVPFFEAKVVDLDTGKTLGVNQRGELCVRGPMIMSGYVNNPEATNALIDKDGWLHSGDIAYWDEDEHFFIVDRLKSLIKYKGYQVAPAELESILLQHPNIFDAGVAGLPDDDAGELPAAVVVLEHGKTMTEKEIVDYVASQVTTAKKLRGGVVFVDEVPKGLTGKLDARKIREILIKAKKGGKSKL
Summary of the method: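 Inhibition of purified Photinus luciferase is measured by luminescence. Substrate levels (D-luciferin, ATP) sit at their KM values. Each compound is tested in a concentration series.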

[3] = qHTS assay to identify small molecule agonists of the constitutive androstane receptor (CAR) signaling pathway - cell viability counter screen (AID 1224836); further: series mostly up to about 92 µM; nearly all actives have a fitted effect of over 45% in size
Summary of the method: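 Cells were seeded and incubated 4 hrs. Compounds were added across 15 concentrations together with PK11195 at 0.75 uM final. Plates were incubated 23 hrs at 37 C. CellTiter-Fluor was added and fluorescence measured.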

[4] = target: Nuclear receptor subfamily 1 group I member 3 (Homo sapiens) (UniProt Q14994); assay: qHTS assay to identify small molecule agonists of the constitutive androstane receptor (CAR) signaling pathway (AID 1224839);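 further: HepG2 cells stably carrying human CAR and a CYP2B6 luciferase reporter; series mostly up to about 92 µM; nearly all actives have a fitted effect of over 15% in size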
Sequence of Nuclear receptor subfamily 1 group I member 3 (Homo sapiens) (Q14994 whole entry, looked up): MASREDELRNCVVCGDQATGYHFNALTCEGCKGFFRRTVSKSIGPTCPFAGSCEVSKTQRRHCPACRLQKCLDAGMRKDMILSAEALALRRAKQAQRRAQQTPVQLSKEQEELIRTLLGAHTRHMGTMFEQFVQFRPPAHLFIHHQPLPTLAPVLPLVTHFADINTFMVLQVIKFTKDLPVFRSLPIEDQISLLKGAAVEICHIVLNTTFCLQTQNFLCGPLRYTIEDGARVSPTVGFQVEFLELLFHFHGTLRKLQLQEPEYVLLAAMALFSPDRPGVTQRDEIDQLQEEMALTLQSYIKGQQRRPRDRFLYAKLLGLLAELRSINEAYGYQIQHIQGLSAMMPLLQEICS
Summary of the method: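 Cells were plated and incubated 4 hrs, then dosed with compounds at 15 concentrations. PK11195 was added to 0.75 uM final. After 24 hrs at 37 C, luciferase luminescence was measured.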

[5] = qHTS assay to identify small molecule antagonists of the estrogen related receptor signaling pathway with the pleiotropic PPARgamma coactivator (PGC) from Tox21 10K library - cell viability counter screen (AID 1224840; active means well fitted cell-killing curve with a large enough effect in the repeat runs, not every such curve was filed as active; further: nearly all actives have a fitted effect of over 40% in size)
Summary of the method: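 PGC/ERR cells were seeded at 2,000 cells/well and left 6 hours at 37 C/5% CO2 before pin-tool addition of compounds in DMSO. After 17.5 hours at 37 C, CellTiter-Fluor was added and fluorescence read 30 minutes later.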

[6] = target: Thyrotropin receptor (Homo sapiens) (UniProt P16473); assay: qHTS assay to identify small molecule agonists of the thyroid stimulating hormone receptor (TSHR) signaling pathway (AID 1224843; calls by dose curve; further: nearly all actives have a fitted effect of over 45% in size)
Sequence of Thyrotropin receptor (Homo sapiens) (P16473 whole entry, looked up): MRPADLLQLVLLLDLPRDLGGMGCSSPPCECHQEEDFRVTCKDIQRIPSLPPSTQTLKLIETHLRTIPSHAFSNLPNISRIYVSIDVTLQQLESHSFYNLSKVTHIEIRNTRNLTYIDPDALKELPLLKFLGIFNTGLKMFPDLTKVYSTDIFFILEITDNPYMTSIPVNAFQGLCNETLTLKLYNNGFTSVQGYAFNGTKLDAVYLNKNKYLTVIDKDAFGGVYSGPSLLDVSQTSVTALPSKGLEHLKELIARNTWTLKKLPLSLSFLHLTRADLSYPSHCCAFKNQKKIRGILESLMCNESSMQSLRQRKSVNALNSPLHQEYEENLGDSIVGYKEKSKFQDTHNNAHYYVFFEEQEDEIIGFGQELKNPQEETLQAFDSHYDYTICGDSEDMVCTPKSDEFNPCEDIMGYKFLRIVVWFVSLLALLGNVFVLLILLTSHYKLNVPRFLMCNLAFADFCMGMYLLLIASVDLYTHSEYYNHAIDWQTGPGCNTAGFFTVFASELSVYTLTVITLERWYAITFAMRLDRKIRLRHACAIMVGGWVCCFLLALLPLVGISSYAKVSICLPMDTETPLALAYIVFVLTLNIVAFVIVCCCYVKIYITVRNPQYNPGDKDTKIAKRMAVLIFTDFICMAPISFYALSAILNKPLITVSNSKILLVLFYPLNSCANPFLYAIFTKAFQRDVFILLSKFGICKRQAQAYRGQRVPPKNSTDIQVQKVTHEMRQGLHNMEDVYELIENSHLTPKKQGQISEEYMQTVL
Summary of the method: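 HEK293 cells stably bearing the thyrotropin receptor were plated at 800 cells/well and challenged with compound (30 min, RT). Accumulated cAMP was quantified via cAMP-d2 competing for cryptate-tagged antibody.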

[7] = target: Nuclear receptor subfamily 1 group I member 3 (Homo sapiens) (UniProt Q14994); assay: qHTS assay to identify small molecule antagonists of the constitutive androstane receptor (CAR) signaling pathway (AID 1224838); further: nearly all actives have a fitted effect of over 40% in size
Summary of the method: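 HepG2 cells stably co-transfected with hCAR and a CYP2B6-2.2kb luciferase reporter were seeded 4 h before compound addition at 15 concentrations. Cells were stimulated with 50 nM CITCO (final) for 24 h at 37 C; luciferase luminescence was then read.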

[8] = qHTS assay to identify small molecule antagonists of the estrogen related receptor signaling pathway with the pleiotropic PPARgamma coactivator (PGC) from Tox21 10K library (AID 1224841; call rule not given here; further: series mostly up to about 92 µM; actives are mostly falling curves and most rising ones were filed inactive; nearly all actives have a fitted effect of over 50% in size)
Summary of the method: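 PGC/ERR reporter cells were seeded at 2,000 cells/well and held 6 hours at 37 C/5% CO2 before pin-tool addition of compounds in DMSO. After 18 hours at 37 C, One-Glo was added and luminescence read after 30 minutes at room temperature.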

[9] = qHTS assay to identify small molecule agonists of the estrogen related receptor signaling pathway with the pleiotropic PPARgamma coactivator (PGC) from Tox21 10K library (AID 1224842); further: nearly all actives have a fitted effect of over 15% in size
Summary of the method: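 Luminescence from One-Glo (30 min, room temperature) measured after PGC/ERR cells had 18 h at 37 C with pinned compound (23 nL in DMSO). Cells had been seeded at 2,000 per well and pre-incubated 6 h.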

[10] = qHTS assay to identify small molecule antagonists of the constitutive androstane receptor (CAR) signaling pathway - cell viability counter screen (AID 1224837); further: series mostly up to about 92 µM; nearly all actives have a fitted effect of over 45% in size
Summary of the method: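 HepG2 cells stably expressing hCAR and a CYP2B6-2.2kb reporter were plated and pre-incubated 4 hr at 37 C/5% CO2, then given compounds at 15 concentrations plus 50 nM CITCO (final). After 23 hr, viability was read by CellTiter-Fluor fluorescence.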

Measured: Potency

CCOC(=O)c1ncn2c1CN(C)C(=O)c1cc(F)ccc1-2
inactive: [1] | [2] | [3] | [4] | [5] | [6]

O=C(OCC(COC(=O)c1cccnc1)(COC(=O)c1cccnc1)COC(=O)c1cccnc1)c1cccnc1
not listed: [8] | [9] | [10]
inactive: all other assays above

CC(C)OC(=O)CCCCC(=O)OC(C)C
inactive: [1] | [2] | [3] | [5] | [6]

CC(=O)NCc1c(I)c(NC(C)=O)c(I)c(C(=O)O)c1I
not listed: [10]
inactive: all other assays above

CCCOC(=O)C(C)O (stereo not drawn)
not listed: [8] | [9] | [10]
inactive: all other assays above

CC(C(=O)O)c1ccc2c(c1)CC(=O)c1ccccc1S2 (stereo not drawn)
not listed: [10]
inactive: all other assays above

OCCCCC(O)CO (stereo not drawn)
not listed: [4] | [7] | [10]
inactive: all other assays above

CCCC/C=C\CCCCCCCCCC=O
not listed: [3]
inactive: all other assays above

On1nnc2ccccc21
not listed: [3]
inactive: all other assays above

CO[C@@H]1[C@@H](OC(N)=O)[C@@H](O)[C@H](Oc2ccc3c(O)c(NC(=O)c4ccc(O)c(CC=C(C)C)c4)c(=O)oc3c2C)OC1(C)C
not listed: [10]
inactive: all other assays above

NS(=O)(=O)c1cc2c(cc1Cl)CN(C1CCCCC1)C2=O
not listed: [8] | [9] | [10]
inactive: all other assays above

O=S(=O)(O)CCN1CCN(CCO)CC1
not listed: [3]
inactive: all other assays above

C=C(C)C(=O)OCc1ccccc1
not listed: [3] | [6]
inactive: all other assays above

CC(C)C(=O)OCc1cccc(OC(=O)[C@@H]2N3C(=O)[C@@H](NC(=O)Cc4ccccc4)[C@H]3SC2(C)C)c1
inactive: [1] | [2] | [3] | [10] | [5] | [6]

O=C(O)Cc1cn(-c2ccccc2)nc1-c1ccc(Cl)cc1
not listed: [8] | [9] | [10]
inactive: all other assays above

CC/C=C\CC1=C(C)CCC1=O
not listed: [10]
inactive: all other assays above

COc1cc2c(cc1OC)[C@@H]1CC(=O)[C@@H](CC(C)C)CN1CC2
not listed: [8] | [9] | [10]
inactive: all other assays above

Cc1cccc(OCC(O)CNC(C)(C)C)c1C (stereo not drawn)
not listed: [8] | [9] | [10]
inactive: all other assays above

Cc1cc(C(C)(C)C)c(O)c(C)c1CC1=NCCN1
not listed: [8] | [9] | [10]
inactive: all other assays above

O=C(NCCN1CCOCC1)c1ccc(Cl)cc1
not listed: [10]
inactive: all other assays above

CC(C)C[C@H](NC(=O)CNC(=O)[C@H](Cc1ccc(O)cc1)NC(=O)[C@H](CO)NC(=O)[C@H](Cc1c[nH]c2ccccc12)NC(=O)[C@H](Cc1cnc[nH]1)NC(=O)[C@@H]1CCC(=O)N1)C(=O)N[C@@H](CCCN=C(N)N)C(=O)N1CCC[C@H]1C(=O)NCC(N)=O (stereo in doubt)
inactive: [1] | [2] | [3] | [7] | [4] | [5]

Cc1cccc(C)c1NC(=O)c1ccccc1C(=O)O
not listed: [3]
inactive: all other assays above
